Assay results as given in PubChem BioAssay AID1259240 (Keith Lab, Institute of Cancer Science, University of …, 2017).
Active and inactive are the calls of the source. No stated cut-off is given here; in the data, active means fold change mostly below about -2 (no sharp cut-off); inactive means mostly above about -1.8.

experiment: modulation of TERT promoter-driven luciferase – cell-based, luciferase reporter, human, primary screen (AID 1259240); settings: A2780 TERT promoter luciferase reporter, 16 h; at 20 µM, fold versus average of vehicle-only wells

Fold change, inactive:
Cc1csc(NC(=O)C2CCCN2S(=O)(=O)c2cccc3cccnc23)n1 (stereo not given) -1.27
COc1nc(OCCNS(=O)(=O)c2ccc(C)cc2)nc(N(C)C)n1 -1.19
Clc1ccc(CNc2ccc3nncn3n2)cc1 -1.3
CC(=O)N(C1=C(N(C)C)C(=O)c2ccccc2C1=O)c1cc(C)cc(C)c1 -1.54
Cn1c(=O)c2c(SCC(=O)Nc3ccccc3F)nc(-c3cccs3)nc2n(C)c1=O 1.46
Cc1cc(C)n(-c2nc3cc(Cl)ccc3nc2Cl)n1 1.03
COc1cccc(NC2SC(=O)N(c3ccccc3)C2=O)c1 (stereo not given) 1.28
Cc1cc(C(=O)Nc2ccc(F)cc2F)on1 1.55
Cc1nc2c3ccccc3nc(NNC(=O)CCC(=O)N3CCCC(C)C3)n2n1 (stereo not given) -1.02
COc1ccccc1N1CCN(S(=O)(=O)c2cccc3cccnc23)CC1 -1.29
O=C(CSc1nc(-c2ccco2)cc(C(F)(F)F)n1)NCc1cccnc1 -1.4
OCCOCCn1c(-c2ccccc2)nc(=S)c2c1CCCC2 -1.03
CCOC(=O)C1=C(CS(=O)(=O)c2ccc(F)c(C)c2)NC(=O)NC1c1cc(OC)ccc1OC (stereo not given) 1.23
O=C(c1cccc(Cl)c1)N1CCN(c2ccc3nnc(-c4ccccc4)n3n2)CC1 1
Cc1[nH]nc2c1C(c1ccccc1F)NC2=O (stereo not given) -1.71
Cc1ccc(SCc2nc3sccn3c2Br)cc1 -1.17
CC(C)CC(NS(=O)(=O)c1ccc2c(c1)oc(=O)n2C)C(=O)N1CCn2c1nc1ccccc12 (stereo not given) -1.61
CCOC(=O)N1CCN(c2c(NCC3CCCO3)c(=O)c2=O)CC1 (stereo not given) 1.16
O=C(Cn1c(=O)n(CC(=O)NC2CCCC2)c(=O)c2ccccc21)Nc1cccc(F)c1 1.16
CC(C)Oc1ccc(C2CC(=O)Nc3cc4c(cc32)OCCO4)cc1 (stereo not given) 1
c1ccc2c(c1)OCC(CNc1nnc(Cc3ccncc3)c3ccccc13)O2 (stereo not given) -1.37
O=C1C2ON(c3ccccc3)C(c3ccncc3)C2C(=O)N1c1ccc(N2CCOCC2)cc1 (stereo not given) -1.7
CCOC(=O)C1=C(CS(=O)(=O)c2ccccc2)NC(=O)NC1c1cc(OC)c(OC)cc1OC (stereo not given) 1.83
CC(C)CCSc1nc(-c2ccc([N+](=O)[O-])cc2)nc2c1c(=O)n(C)c(=O)n2C 1.2
Cn1c(=O)[nH]c(=O)c2c1nc(NCCc1ccccc1)n2CCO -1.23
Cc1oc2cc(OC(=O)N3CCOCC3)ccc2c(=O)c1Oc1ccccc1Br -1.46
CCOC(=O)CN1CC23C=CC(O2)C(C(=O)Nc2ccc(OCC)cc2)C3C1=O (stereo not given) 1.29
Cc1nnc2ccc(N3CCC(C)CC3)nn12 1.03

Fold change, active:
Cc1nn(-c2nc3ccccc3[nH]2)c(=O)c2ccccc12 -14.7
CCOC(=O)C1CCN(c2cc(C)c(C#N)c3nc4ccccc4n23)CC1 -2.16
Cc1ccn2c(NC(=O)CC(C)C)c(-c3ccc(F)cc3)nc2c1 -2.38
CC(C)(C)NC(=O)Cn1c(=O)oc2ccc(Cl)cc21 -3.03
Cc1ccc(-c2cc(C(F)F)n3ncc(C(=O)N4CC(C)OC(C)C4)c3n2)cc1 (stereo not given) -2.07
CCN1/C(=C/C=C/c2sc3cc(NC(C)=O)ccc3[n+]2CC)Sc2cc(NC(C)=O)ccc21 -2.62
CCn1c(SCc2nc(-c3ccc(Cl)cc3)no2)nnc1-c1ccco1 -2.86

outcome, active:
CC(C)Cc1nnc(NC(=O)CSc2nc(N)cc(=O)[nH]2)s1

outcome, inactive:
O=c1[nH]c(-c2ccc3nsnc3c2)nc2ccccc12
COCCn1c(SCC(=O)NCC2CCCO2)nnc1-c1c[nH]c2ccccc12 (stereo not given)
CCOc1ccc(N2CC(O)=C(c3nc4ccccc4c(=O)[nH]3)C2=N)cc1
CC1=C(C(N)=O)C(c2ccc(O)cc2)n2nc(CCCO)nc2N1 (stereo not given)
